Data on 46 compounds can be found in PubChem BioAssay AID1259400 (National Center for Advancing Translational Sciences (NCATS), 2018).

Out of some 350,000 compounds screened, about 2,100 (0.6%) were called active. Another 1% or so got no clear call; they are omitted. The entries come from a sample that favours actives as a whole. Unmarked numbers belong to inactive results.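 The calls were made as follows: active = activity change of -60% or lower, but not beyond a set lower limit; inconclusive = change between -60% and -40%, or beyond the set limit; inactive = change above -40%.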
% is scaled to controls: 0 for no effect and ±100 for the full control effect.

Sequence of Relaxin receptor 1 (Homo sapiens) (Q9HBX9 whole entry, looked up): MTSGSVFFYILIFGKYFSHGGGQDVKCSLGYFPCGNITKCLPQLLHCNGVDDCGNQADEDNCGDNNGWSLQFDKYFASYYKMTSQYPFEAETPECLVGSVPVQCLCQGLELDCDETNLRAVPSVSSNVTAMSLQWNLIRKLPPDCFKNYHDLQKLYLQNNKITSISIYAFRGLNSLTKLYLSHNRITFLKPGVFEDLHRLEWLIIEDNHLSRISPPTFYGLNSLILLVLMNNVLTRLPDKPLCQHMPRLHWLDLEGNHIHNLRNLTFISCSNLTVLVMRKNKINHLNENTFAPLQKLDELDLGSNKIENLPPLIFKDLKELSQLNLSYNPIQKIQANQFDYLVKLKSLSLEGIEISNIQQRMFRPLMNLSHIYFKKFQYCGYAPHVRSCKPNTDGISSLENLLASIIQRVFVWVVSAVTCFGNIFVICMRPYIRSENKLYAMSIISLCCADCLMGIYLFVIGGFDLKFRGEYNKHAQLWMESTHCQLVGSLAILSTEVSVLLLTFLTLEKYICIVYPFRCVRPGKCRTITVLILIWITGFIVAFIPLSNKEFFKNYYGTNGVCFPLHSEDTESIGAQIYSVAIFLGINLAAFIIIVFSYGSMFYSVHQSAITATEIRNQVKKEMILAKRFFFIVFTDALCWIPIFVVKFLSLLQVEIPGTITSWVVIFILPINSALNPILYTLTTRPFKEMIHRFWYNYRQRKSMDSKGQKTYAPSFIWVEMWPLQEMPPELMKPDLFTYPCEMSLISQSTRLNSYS

This experiment concerns the target Relaxin receptor 1 (Homo sapiens) (UniProt Q9HBX9). As to the kind of experiment: qHTS Assay for Antagonists of the Relaxin Receptor RXFP1. The settings on record: HEK293-RXFP1, relaxin-stimulated cAMP HTRF, 30 min; at 57.5 µM; hits give low values.
As for `O=C(COc1ccccc1Cl)Nc1ccc2nc(SCC(=O)N3CCCC3)sc2c1`, the activity change, negative = inhibition is 0.0142%.
With `Cc1ccc(Cn2c(=O)n(Cc3nc(-c4ccccc4)no3)c(=O)c3cc4c(cc32)OCO4)cc1`, the activity change, negative = inhibition was 15.5%.
`Cc1cc(NC(=O)c2cccc(Cl)c2)ccc1-c1cc2ccccc2oc1=O`: the activity change, negative = inhibition is -4.13%.
Next, `CCOC(=O)c1c(NC(=O)CSc2nnc(CNc3ccc(C)cc3C)o2)sc(C)c1C`: -10.8%; `Cc1ccccc1N/C(SCc1ccc(Cl)cc1)=C(/C#N)C(N)=O`: -65.6% (active).
Next, `CCCC(=O)O[C@]1(C(=O)COC(=O)CC)CC[C@@H]2[C@@H]3CCC4=CC(=O)CC[C@]4(C)[C@H]3[C@@H](O)C[C@@]21C`: -16.1%.
Next, `CC(C)(C)CC(C)(C)NCC(O)COCCOc1ccc(Br)cc1` (stereo unspecified): -90.2% (active); `COc1ccc(CNC(=O)CCn2cccc2)cc1`: -6.31%; `CCC(CC)C(=O)N1CCN(c2cccc(C)c2C)CC1`: -5.41%.
With `O=C(CSc1nccn1C1CCCC1)Nc1cc(C(F)(F)F)ccc1Cl`, the activity change, negative = inhibition is -72.3% (active).
On to `CCc1ccc(S(=O)(=O)c2nnn3c2nc(N2CCN(CC)CC2)c2sccc23)cc1`, for which the activity change, negative = inhibition is -12.6%.
Next, `Cc1ccc(-n2ncc3c2CCCC3NC(=O)c2cnccn2)cc1C` (stereo unspecified): -3.03%.
For `COc1ccc(CNC(=O)c2ccc(NC(=O)N3CC4CCCN4c4ccccc43)cc2)cc1` (stereo unspecified), the activity change, negative = inhibition was -9.24%.
As for `O=C(CN1C(=O)S/C(=C\c2ccccc2F)C1=O)NCCCn1ccnc1`, the figure is 4.7%; as for `O=C(CSc1ccc([N+](=O)[O-])cn1)Nc1ccc(N2CCOCC2)cc1`, -66.8% (active).
Next, `O=C(NCCCO)c1nn(-c2ccc(Cl)cc2)nc1CO`: -16.3%; `Cc1ccc2nc3c(cc(C(=O)NC4CCCCC4)c(=N)n3C(C)C)c(=O)n2c1`: -8.15%.
As to `CCOC(=O)N1CCc2c(sc3c2c(=O)n(Cc2ccccc2)c(=O)n3CC(=O)Nc2cccc(C)c2)C1`, the activity change, negative = inhibition is 4.91%.
Next, `Cc1c(Cl)cccc1-c1ccc(CNCCCSc2nnnn2C)o1`: -6.68%.
In the case of `CC(C)c1ccc(NC(=O)c2ccc3c(O)c(S(=O)(=O)c4ccccc4)c(=O)[nH]c3c2)cc1`, the activity change, negative = inhibition was -14%.
For the compound `Cc1cc(C)cc(NC(=O)CSc2nc3nccnc3c(=O)n2CCc2c[nH]c3ccccc23)c1`, the activity change, negative = inhibition is 4.86%.
`CCc1ccc(NC(=O)c2sc3nc4c(cc3c2N)CN(CC)CC4)cc1`: the activity change, negative = inhibition was -24.5%.
On to `CCOC(=O)c1c(NC(=O)CSc2nccc(=O)[nH]2)sc(C)c1C`, for which the activity change, negative = inhibition was -91.3% (active).
Next, `CC(C)c1ccc(C2CC(=O)N3CN(C4CCCCC4)CSC3=C2C#N)cc1` (stereo unspecified): -4.73%.
`COc1cccc(NC(=O)CSc2nnc(-c3cccnc3)o2)c1`: the activity change, negative = inhibition was -83.2% (active).
Next, `CCCc1c2oc(C(=O)O)cc(=O)c2cc2c(=O)cc(C(=O)O)n(CC)c12`: -5.22%.
Turning to `Cc1ccccc1NC(=S)NC(=O)Cc1ccc(Cl)cc1`, the activity change, negative = inhibition is -24.7%.
For the compound `CCc1ccccc1NC(=O)c1sc2nc3c(cc2c1N)CN(Cc1ccccc1)CC3`, the activity change, negative = inhibition was -0.166%.
As for `O=C(Nc1ccc(Oc2ccccc2)cc1)C1CCN(S(=O)(=O)c2ccc(Cl)cc2)CC1`, the figure is -26.7%; as for `Cc1cccc(Nc2cc(C)nc(-n3nc(C)cc3C)n2)c1`, -6.69%.
Next, `CC(C)OC(=O)c1ccc(NCc2cc(O)ccc2O)cc1Cl`: -85.7% (active); `CO/N=C(\C(=O)N[C@@H]1C(=O)N2C(C(=O)O)=C(Cn3nnc(C)n3)CS[C@H]12)c1csc(N)n1`: 10%; `O=C(CCC(=O)N1CC2CCCN2c2ccccc21)NCc1ccccc1Cl` (stereo unspecified): -15%.
As for `CCOc1ccc(CNC(=O)C2CCCN(S(=O)(=O)N(CC)c3ccc(OCC)cc3)C2)cc1` (stereo unspecified), the figure is -7.3%; as for `Cc1ccc2nsnc2c1NC(=O)c1ccccc1[N+](=O)[O-]`, -9.18%; as for `COc1ccc(CCNC(=O)c2c3c(nc4ccccc24)C(=O)N(C2CCCCC2)C3)cc1OC`, -34%.
For `O=C(C[n+]1ccc2c(c1)nnn2-c1ccccc1)c1ccc(Cl)cc1`, the activity change, negative = inhibition is -11.1%.
`CCc1cccc(C)c1Nc1c(-c2ccc(N(C)C)cc2)nc2ncccn12`: the activity change, negative = inhibition is -15.1%.
Regarding `CC(C)N(C(=O)CSc1nnc(NC2CC2)s1)c1ccccc1`, the activity change, negative = inhibition is -4.86%.
Next, `Cc1[nH]c2ccccc2c1C(=O)COC(=O)c1c(-c2ccccc2)noc1C`: -27.9%; `Cc1ccc(CN2CCC(CNC(=O)c3cnn(-c4ccccc4Cl)c3C3CCN(C(=O)OC(C)(C)C)CC3)CC2)cc1`: -35.3%.
`CCOc1ccc(-c2nc(N)ncc2-c2ccccc2OC)c(O)c1`: the activity change, negative = inhibition is -16%.
Next, `O=C(NCCN1CCOCC1)/C(=C/c1ccc(F)cc1)NC(=O)c1ccccc1`: 12.6%.
Next, `Cc1ccc(N(C(=O)c2snc(C(N)=O)c2N)C(C(=O)NCC2CCCO2)c2c[nH]c3ccccc23)cc1` (stereo unspecified): -19%; `Cc1cc(NC(=O)CSc2ncc(C(F)(F)F)cc2Cl)no1`: -64.7% (active); `CCOc1ccc(C(NC(=O)c2cc(OC)c(OC)c(OC)c2)c2cc(Cl)c3cccnc3c2O)cc1` (stereo unspecified): -12.8%.
